From PubChem BioAssay (NCATS)
Inconclusive results are not listed. Unmarked numbers belong to inactive results. Calls of active or inactive are those of the source. The call rests on the fitted dose curve; in most records, active means well fitted inhibition curve with a large enough effect; inconclusive means small, poorly fitted or top-dose-only effect; inactive means no such curve, though single readings can be large or run the other way.

Experiment: qHTS for Inhibitors of ATXN expression: Validation (AID 588378); further: nearly all actives have a fitted effect of over 75% in size
Conditions: cell-based ATXN2 expression reporter assay, luminescence; series mostly up to 57.1 µM; activity change, negative = inhibition: at the top concentration
Outline: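 Compounds were pinned onto attached HEK293 cells carrying an ATXN2-firefly luciferase construct and incubated 24 hrs at 37 degrees C. Each well then received a fluorescent viability reagent followed by luciferase substrate for end-point luminescence.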
On the % scale 0 is the no-effect control and ±100 the full control effect; potency means the concentration at half of the fitted maximal effect.

Structure (SMILES) | activity change, negative = inhibition [%] | Potency
COC(=O)C1=CO[C@@H](O)[C@@H]2C(CO)=CC[C@H]12 | -28.7 | 
O=C1NC(c2cccc([N+](=O)[O-])c2)=CCN1c1ccccc1O | 5.34 | 
COc1ccccc1N1CCN(CCN2C(=O)CC3(CCCC3)CC2=O)CC1 | -8.71 | 
Clc1ccc2c(c1)N=C(N1CCNCC1)c1ccccc1N2 |  | 12.6 µM (active)
O=C1NC(=O)/C(=C/c2ccc3c(c2)OC(F)(F)O3)S1 | 67 | 
O=[N+]([O-])c1ccc(-c2nc(-c3ccc(F)cc3)c(-c3ccncc3)[nH]2)cc1 | 1.59 | 
Cc1nn(-c2ccccc2)c(C)c1/C=N/N1CCN(Cc2ccccc2)CC1 | -4.74 | 
NC(N)=NCCCCN=C(N)N | -14.3 | 
N[C@@H](Cn1ccc(=O)c(O)c1)C(=O)O | -6.38 | 
Cn1cnc2c(NCc3ccccc3)nc(NCCO)nc21 | 10.7 | 
CCN(CC)CCNC(=O)c1ccc(NS(C)(=O)=O)cc1 | 0.924 | 
Brc1ccc([C@H]2CN3CCSC3=N2)cc1 | -13.9 | 
C[N+](C)(C)CCO | 0.414 | 
